Records with an inconclusive call do not appear. The source made the active and inactive calls. Unless noted, calls come from the whole dose curve; as a rule, active = well fitted inhibition curve with a large enough effect; inconclusive = small, poorly fitted or top-dose-only effect; inactive = flat fitted curve, though single readings scatter.

Experiment [1] is described as follows: qHTS profiling for inhibitors of Plasmodium falciparum proliferation (AID 504749).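 Note: 0% = DMSO vehicle and full inhibition = artemisinin control; nearly all actives have a fitted effect of over 60% in size.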 To be noted: P. falciparum in erythrocytes, SYBR Green DNA, 72 h, at 28.7 µM (top of the series). In a few lines: (§1)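 Fluorescence of SYBR Green-bound parasite DNA, read at 485/535 nm, served as the growth measure. Infected erythrocytes were cultured with compound 72 h; artemisinin (0.29 uM) and DMSO wells defined the normalization range.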
(In qHTS, concentration-response curves come from the screen itself.)

Experiment [2] deals with 3D7. Described as above. As to conditions: P. falciparum in erythrocytes, SYBR Green DNA, 72 h; series mostly up to 28.7 µM. The method, boiled down:
as §1

Experiment [3] deals with 7G8. The description is as above. As to conditions: P. falciparum in erythrocytes, SYBR Green DNA, 72 h; series mostly up to 28.7 µM. The method, boiled down: as §1
In experiment [4] the test system is AA1029. The description is as above. To be noted: P. falciparum in erythrocytes, SYBR Green DNA, 72 h; series mostly up to 28.7 µM. The method, boiled down: as §1
Experiment [5] deals with AS120. The experiment is described as above. As to conditions: P. falciparum in erythrocytes, SYBR Green DNA, 72 h; series mostly up to 28.7 µM. The method, boiled down:
as §1

In experiment [6] the test system is ATS189. Described as above. To be noted: P. falciparum in erythrocytes, SYBR Green DNA, 72 h; series mostly up to 28.7 µM. The method, boiled down:
as §1

Experiment [7] concerns ATS95. The description is as above. To be noted: P. falciparum in erythrocytes, SYBR Green DNA, 72 h; series mostly up to 28.7 µM. The method, boiled down:
as §1

In experiment [8] the test system is C2A. The experiment is described as above. As to conditions: P. falciparum in erythrocytes, SYBR Green DNA, 72 h; series mostly up to 28.7 µM. The method, boiled down:
as §1

Experiment [9] relates to CP185. Described as above. To be noted: P. falciparum in erythrocytes, SYBR Green DNA, 72 h; series mostly up to 28.7 µM. The method, boiled down: as §1
Experiment [10] deals with CP191. The description is as above. As to conditions: P. falciparum in erythrocytes, SYBR Green DNA, 72 h; series mostly up to 28.7 µM. In a few lines: as §1
For experiment [11], the system named is CP192. The description is as above. To be noted: P. falciparum in erythrocytes, SYBR Green DNA, 72 h; series mostly up to 28.7 µM. The method, boiled down:
as §1

The test system of experiment [12] is CP194. The description is as above. As to conditions: P. falciparum in erythrocytes, SYBR Green DNA, 72 h; series mostly up to 28.7 µM. In a few lines: as §1
For experiment [13], the system named is CP201. The description is as above. To be noted: P. falciparum in erythrocytes, SYBR Green DNA, 72 h; series mostly up to 28.7 µM. The method, boiled down:
as §1

For experiment [14], the system named is CP203. Described as above. To be noted: P. falciparum in erythrocytes, SYBR Green DNA, 72 h; series mostly up to 28.7 µM. The method, boiled down:
as §1

Experiment [15] concerns CP211. The experiment is described as above. As to conditions: P. falciparum in erythrocytes, SYBR Green DNA, 72 h; series mostly up to 28.7 µM. In a few lines:
as §1

In experiment [16] the test system is CP215. The experiment is described as above. To be noted: P. falciparum in erythrocytes, SYBR Green DNA, 72 h; series mostly up to 28.7 µM. In a few lines: as §1
Experiment [17] is described as follows: qHTS drug screen for cell cycle checkpoint inhibitors in PARPi-resistant BRCA-mutant ovarian cancer cell lines. (AID 1963452; calls by dose curve). As to conditions: PEO1/OlaR viability, CellTiter-Glo luminescence, 96 h, stronger effect = lower value. In a few lines:
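PEO1, PEO4 and PEO1/OlaR ovarian cancer cells, 600 per well, exposed 96 h at 37C to a dilution series. Viability read by CellTiter-Glo luminescence, normalized to DMSO and empty wells; activity summarized as Z-AUC.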

Setting [18] is: measured here: PEO1 parental Z-AUC.

As for `COc1cc(O)cc(O)c1`, the values for the activity, negative = inhibition in experiment [1] (parasite line A) and in [1] (parasite line B) were 4.63% (inactive) and -8.81% (inactive), respectively. Moreover, the Potency entry in experiment [2], in experiment [3], in experiment [4], in experiment [5], in experiment [6] and in experiment [7] was “inactive” each time. The Potency result in experiment [8], in experiment [9], in experiment [14] and in experiment [16] was “inactive” each time. Also, the molecule was called inactive in [10], in [11], in experiment [12], in experiment [13] and in [15].

In the case of `CCOC(=O)[C@H](CCc1ccccc1)N[C@@H](C)C(=O)N1CCC[C@H]1C(=O)O`, the Z-AUC in [17] was 0.643 (inactive); in experiment [17] (setting [18]), 0.764; in [17] (measured here: PEO4 Z-AUC), 0.867. In experiment [1] (parasite line A), the activity, negative = inhibition is 7.69% (inactive). The Potency result in [2], in experiment [3], in [5], in [6], in experiment [7] and in [8] was “inactive” in each case. Also, the Potency result in experiment [9] was “inactive”. Also, the molecule was called inactive in [10], in experiment [11], in [12], in [13] and in experiment [15].

On to `O=C(Cn1ccnc1[N+](=O)[O-])NCc1ccccc1`, for which the activity, negative = inhibition in [1] (parasite line A) was 12.6% (inactive); in [1] (parasite line B) it was 10.2% (inactive). In addition, the Potency entry in experiment [2], in experiment [3], in [4], in experiment [5], in experiment [6] and in [7] was “inactive” each time. Further, the Potency entry in [8], in experiment [9], in [14] and in experiment [16] was “inactive” in each case. Moreover, the call in experiment [10], in [11], in experiment [12], in [13] and in [15] was inactive.

As to `Nc1ccc(C(=O)Oc2ccccc2)c(O)c1`, the activity, negative = inhibition in experiment [1] (parasite line A) is -10.9% (inactive); in [1] (parasite line B), 5.45% (inactive). Also, the Potency entry in experiment [2], in experiment [3], in [4], in experiment [5], in experiment [6] and in [7] was “inactive” throughout. For the same molecule, the Potency result in experiment [8], in experiment [9] and in experiment [14] was “inactive” each time. Also, the call in experiment [10], in experiment [11], in [12], in experiment [13] and in experiment [15] was inactive.

In the case of `NNC(=O)CP(=O)(c1ccccc1)c1ccccc1`, the values for the activity, negative = inhibition in [1] (parasite line A) and in [1] (parasite line B) were 8.38% (inactive) and 6.41% (inactive), respectively. The Potency entry in [2], in experiment [3], in experiment [4], in experiment [5], in [6] and in experiment [7] was “inactive” each time. In addition, the Potency entry in [8], in experiment [9], in [14] and in experiment [16] was “inactive” throughout. In addition, the molecule was called inactive in experiment [10], in [11], in [12], in experiment [13] and in experiment [15].

With `O=c1[nH]c(=O)n([C@H]2C[C@H](O)[C@@H](CO)O2)cc1I`, the Z-AUC is 1.59 (inactive) in [17], 0.705 in experiment [17] (setting [18]) and 0.916 in experiment [17] (measured here: PEO4 Z-AUC).

`Cc1onc(-c2ccccc2)c1-c1ccc(S(N)(=O)=O)cc1`: the Z-AUC was -1 (inactive) in [17], -0.334 in experiment [17] (setting [18]) and 0.0747 in experiment [17] (measured here: PEO4 Z-AUC). In addition, the activity, negative = inhibition in experiment [1] (parasite line A) is -24.3% (inactive). In addition, the Potency entry in experiment [2], in experiment [3], in [4], in experiment [5], in experiment [6] and in experiment [7] was “inactive” each time. Besides, the Potency result in [8] and in experiment [9] was “inactive” throughout. The result in [10], in experiment [11], in experiment [12], in experiment [13] and in experiment [15] was inactive.

As to `CC(=O)Nc1cccc(O)c1`, the results for the activity, negative = inhibition in experiment [1] (parasite line A) and in [1] (parasite line B) were 7.02% (inactive) and 9.95% (inactive), respectively. Further, the Potency result in experiment [2], in [3], in [4], in experiment [5], in experiment [6] and in experiment [7] was “inactive” in each case. Further, the Potency entry in experiment [8], in experiment [9], in [14] and in [16] was “inactive” in each case. Also, the outcome in experiment [10], in experiment [11], in experiment [12], in experiment [13] and in experiment [15] was inactive.
